Measurements taken from PubChem BioAssay (Tox21).
Records with an inconclusive call do not appear. Calls of active or inactive are those of the source. Unless noted, calls follow the shape of the dose curve; as a rule, active = well fitted curve in the direction sought with a large enough effect in the repeat runs; inconclusive = weak or mixed curves; inactive = no such curve, though single readings can be large; an effect the other way counts as inactive or inconclusive.

Legend:
[1] = molecular target: Thyrotropin receptor (Homo sapiens) (UniProt P16473); experiment: qHTS assay to identify small molecule agonists of the thyroid stimulating hormone receptor (TSHR) signaling pathway (AID 1224843; calls by dose curve; also: nearly all actives have a fitted effect of over 45% in size); details: TSHR-HEK293 cells, cAMP HTRF, agonist mode, 30 min; series mostly up to 92.4 µM
In short: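 A cell-based cAMP HTRF format was run in TSHR-transfected HEK293 cells, 800 per well. Treatment: 30 min, room temperature. Detection: 1 h with labelled cAMP and anti-cAMP cryptate. Concentration-response over 15 points, three replicates.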

[2] = qHTS assay to identify small molecule agonists of the hypoxia (HIF-1) signaling pathway - cell viability counter screen (AID 1224844; calls by dose curve; also: nearly all actives have a fitted effect of over 50% in size); details: HRE-bla ME-180 viability, CellTiter-Glo luminescence, 17 h; series mostly up to 76.8 µM
In short: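 CellTiter-Glo luminescence read-out, 30 min RT, taken in the same wells as the beta-lactamase HRE reporter assay; HRE-bla ME-180 cells, 0.5% dialyzed FBS, 17 hr compound treatment at 37C, 5% CO2.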

[3] = qHTS assay to identify small molecule agonists of H2AX (AID 1224845; active = well fitted activation curve with a large enough effect in the signal ratio in the repeat runs, not every such curve was filed as active; the % refers to the signal ratio); details: CHO-K1 phospho-H2AX Ser139 HTRF, 3 h; series mostly up to 154 µM
In short: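 Phospho-H2AX Ser139 measured by HTRF (ex 320 nm; em 665 and 620 nm) after 24 hr antibody incubation. Compounds, 15 concentrations, 0.76% DMSO, were applied to CHO-K1 cells for 3hr at 37C before lysis.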

[4] = qHTS assay to identify small molecule agonists of the hypoxia (HIF-1) signaling pathway (AID 1224846; active = well fitted activation curve with a large enough effect in the signal ratio in the repeat runs, not every such curve was filed as active; the % refers to the signal ratio); details: HRE-bla ME-180 cells, beta-lactamase ratio, 17 h; series mostly up to 76.8 µM
In short: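 Beta-lactamase FRET read-out (CCF4-AM substrate) from ME-180 cells carrying an HRE-driven bla reporter, after 17 hrs compound exposure at 37C/5% CO2. Cells were seeded at 2,000 per well in 0.5% dialyzed FBS medium and preincubated 5 hrs.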

[5] = qHTS assay to identify small molecule antagonists of the estrogen related receptor (ERR) signaling pathway from Tox21 library (AID 1224848); details: ERR reporter cell line, luciferase antagonist mode, 18 h; series mostly up to 92.4 µM; also: nearly all actives have a fitted effect of over 50% in size; also: potency is read from the fitted curve at half-maximal effect
In short: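 ERR cell line, 2,000 cells/well. 6 h settle, then compound (DMSO) added; 18 h at 37 C; ONE-Glo luminescence after 30 min RT.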

[6] = qHTS assay to identify small molecule agonists of the estrogen related receptor (ERR) signaling pathway from Tox21 library (AID 1224849; calls by dose curve; also: nearly all actives have a fitted effect of over 15% in size); details: ERR reporter cell line, ONE-Glo luciferase, 18 h; at 92.4 µM (top of the series) unless noted
In short: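 Luminescence readout (ONE-Glo, 30 min RT) after 18 h compound exposure at 37 C of NTP-supplied ERR reporter cells; cells were plated 6 h before compound addition by pin tool.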

[7] = qHTS RealTime-Glo MT Cell Viability Assay in HepG2 cells - 24 hour (AID 1224867); details: RealTime-Glo luminescence; series mostly up to 76.8 µM; also: nearly all actives have a fitted effect of over 50% in size
In short: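 HepG2 cells (600/well) were dispensed with RealTime-Glo reagents, incubated 5 h at 37 °C, then treated with compounds in DMSO for up to 40 h. Nonlytic NanoLuc luminescence reflecting viable cells was read at each stated time point.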

[8] = qHTS RealTime-Glo MT Cell Viability Assay in HEK293 cells - 32 hour (AID 1224868); details: RealTime-Glo luminescence; series mostly up to 76.8 µM; also: nearly all actives have a fitted effect of over 50% in size; also: potency is read from the fitted curve at half-maximal effect; as to activity change, negative = cytotoxic: top concentration of the series differs between compounds
In short: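 HEK293 cells seeded with NanoLuc/prosubstrate reagent, rested 5 h at 37 C, then dosed and kept at 37 C up to 40 h. Nonlytic real-time luminescence from viable cells read at 0, 8, 16, 24, 32 and 40 h.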

[9] = A CellTox Green Cytotoxicity Assay to monitor cytotoxicity in HEK293 cells - 0 hour (AID 1224869); details: CellTox Green fluorescence; series mostly up to 76.8 µM; also: nearly all actives have a fitted effect of over 50% in size
In short: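 Read-out: fluorescence of a cell-impermeant cyanine dye staining DNA of dead cells, proportional to cytotoxicity. HEK293, 600 cells/well with reagent, compound (23 nL DMSO) added after 5 h; reads at 0, 8, 16, 24, 32, 40 h.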

[10] = qHTS assay to identify small molecule agonists of H2AX - cell viability counter screen (AID 1224847; calls by dose curve; also: top concentration of the series differs between compounds; nearly all actives have a fitted effect of over 30% in size); details: CHO-K1 viability, CellTiter-Glo luminescence, 3 h; series mostly up to 154 µM
In short: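 Wild-type CHO-K1 cells (10% FBS medium) were plated overnight at 37C, exposed to compounds at 15 concentrations for 3 hr at 37C (0.76% DMSO final), and viability was read as CellTiter-Glo luminescence after 30 min at room temperature.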
% is scaled to controls: 0 for no effect and ±100 for the full control effect.

Sequence of Thyrotropin receptor (Homo sapiens) (P16473 whole entry, looked up): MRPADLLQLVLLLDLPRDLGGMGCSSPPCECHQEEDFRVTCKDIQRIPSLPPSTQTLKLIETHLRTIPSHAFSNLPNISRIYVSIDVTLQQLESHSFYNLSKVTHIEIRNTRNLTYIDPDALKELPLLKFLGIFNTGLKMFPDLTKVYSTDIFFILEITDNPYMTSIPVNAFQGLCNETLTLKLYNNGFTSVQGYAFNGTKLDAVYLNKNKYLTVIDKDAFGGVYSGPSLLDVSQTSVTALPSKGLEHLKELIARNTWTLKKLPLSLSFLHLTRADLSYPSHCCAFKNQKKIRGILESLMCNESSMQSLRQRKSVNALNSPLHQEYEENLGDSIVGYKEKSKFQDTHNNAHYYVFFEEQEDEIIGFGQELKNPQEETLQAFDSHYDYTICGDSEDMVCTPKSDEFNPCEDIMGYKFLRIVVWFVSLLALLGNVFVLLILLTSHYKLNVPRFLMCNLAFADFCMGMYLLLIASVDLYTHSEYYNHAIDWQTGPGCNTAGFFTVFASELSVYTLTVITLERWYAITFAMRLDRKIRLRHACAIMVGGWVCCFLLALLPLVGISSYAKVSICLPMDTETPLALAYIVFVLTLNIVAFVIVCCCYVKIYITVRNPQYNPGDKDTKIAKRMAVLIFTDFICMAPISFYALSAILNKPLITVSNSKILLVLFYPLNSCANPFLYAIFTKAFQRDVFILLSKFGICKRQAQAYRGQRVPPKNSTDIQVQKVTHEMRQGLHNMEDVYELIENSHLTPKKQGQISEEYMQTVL

Cc1ccccc1CCO
inactive: Potency [1] | Potency [2] | Potency [3] | outcome [4] | Potency [5] | activity change, positive = activation [6] -1.5% | outcome [7] | Potency [8] | Potency [9]

CCCCCCCCCCCCCCCCCCCl
inactive: activation [1] -0.25% [at 8.39 µM] | activity change, negative = cytotoxicity [2] 0.227% [at 6.97 µM] | activation (H2AX phosphorylation) [3] -0.95% [at 14 µM] | activity change, negative = cytotoxicity [10] 2.91% [at 14 µM] | activity, negative = inhibition [5] 23.3% [at 8.39 µM] | activity change, negative = cytotoxicity [7] 1.13% [at 6.97 µM] | activity change, negative = cytotoxic [8] -2.36% [at 6.97 µM] | cytotoxicity [9] 0.805% [at 6.97 µM]

Cc1cc(C)c(C)c(O)c1
inactive: Potency [1] | Potency [2] | Potency [3] | Potency [10] | Potency [5] | activity change, positive = activation [6] 1.16% | outcome [7] | Potency [8] | Potency [9]

COc1ccc(C(=O)c2ccc(C)cc2)c(O)c1
inactive: Potency [1] | Potency [2] | Potency [3] | outcome [4] | Potency [5] | outcome [7] | Potency [9]
active: activity change, positive = activation [6] 16.4%

Sc1nc(S)nc(S)n1
inactive: Potency [1] | Potency [2] | Potency [3] | Potency [10] | activity change, positive = activation [6] -29.2% [at 42.5 µM] | outcome [7] | Potency [8] | Potency [9]

N#C[C@@H]1CC(F)(F)CN1C(=O)CNC1CC2CCC(C1)N2c1ncccn1 (some centres undefined)
inactive: Potency [1] | Potency [2] | Potency [3] | Potency [10] | Potency [5] | activity change, positive = activation [6] -3.52% | outcome [7] | Potency [8] | Potency [9]

CCc1ccc2c(c1)C(=O)c1ccccc1C2=O
inactive: Potency [1] | Potency [2] | Potency [3] | outcome [4] | outcome [7] | Potency [8] | Potency [9]

CC1=CC(=C(c2ccc(N)cc2)c2ccc(N)cc2)C=CC1=N
active: Potency [5] 2.19 µM
inactive: activation [1] 3.86% [at 8.39 µM] | activity change, negative = cytotoxicity [2] -15.8% [at 6.97 µM] | activation (H2AX phosphorylation) [3] -3.22% [at 14 µM] | activity change, positive = activation [6] -47.7% [at 8.39 µM] | activity change, negative = cytotoxicity [7] -2.94% [at 6.97 µM] | cytotoxicity [9] -6.03% [at 6.97 µM]

Cc1ccc(NC(=O)c2ccc(CN3CCN(C)CC3)cc2)cc1Nc1nccc(-c2cccnc2)n1
inactive: Potency [1] | Potency [2] | Potency [3] | Potency [10] | outcome [7] | Potency [9]
active: Potency [8] 21.3 µM

O=[N+]([O-])c1cccc(I)c1
inactive: Potency [1] | Potency [2] | Potency [3] | Potency [10] | outcome [7] | Potency [8] | Potency [9]
